# In PubChem BioAssay (NCI):
# Where “and” joins values, the source holds several entries; their conditions need not be identical. Equal entries are not always repeated. Compounds without any hit were thinned out: in the full panel of roughly 79,000, 15% have a hit. Calls of active or inactive are those of the source. Cut-off read from the data, not from the text of the source: active = growth inhibition above about 70%; inactive = the rest.
# Columns and labels:
# [1] = NCI Yeast Anticancer Drug Screen. Data for the rad50 strain (AID 155);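 note: 0% = growth of vehicle-only cultures of the same strain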; conditions: S. cerevisiae rad50 strain growth inhibition; at 50.0 µM; stronger effect = higher value
# In short: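 Cells are treated with compound, grown, and their growth is then scored against vehicle-only cultures of the same repair-deficient yeast strain.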
# [2] = NCI Yeast Anticancer Drug Screen. Data for the mec2-1 strain (AID 157); conditions: S. cerevisiae mec2-1 strain, at 50.0 µM, stronger effect = higher value
# In short: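 Vehicle-treated cultures served as reference for growth inhibition of compound-exposed mec2-1 yeast.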
# [3] = NCI Yeast Anticancer Drug Screen. Data for the sgs1 mgt1 strain (AID 161);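 note: 0% = growth of cultures given vehicle only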; conditions: S. cerevisiae sgs1 mgt1 strain, at 50.0 µM, stronger effect = higher value
# In short: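 Mutant yeast exposed to compound; growth scored against vehicle-only wells.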
# [4] = NCI Yeast Anticancer Drug Screen. Data for the cln2 rad14 strain (AID 165);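 note: 0% = growth equal to vehicle treated cultures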; conditions: S. cerevisiae cln2 rad14 strain, at 50.0 µM, stronger effect = higher value
# In short: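 Each compound was tested on cln2 rad14 yeast. Inhibition of growth was calculated against vehicle-exposed controls.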
# [5] = NCI Yeast Anticancer Drug Screen. Data for the bub3 strain (AID 167); conditions: S. cerevisiae bub3 mutant strain, at 50.0 µM, stronger effect = higher value
# In short: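 Part of a panel of yeast mutants defective in DNA damage repair or cell cycle regulation. Each strain is grown with compound, and inhibition is calculated relative to solvent-treated cultures.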
# [6] = NCI Yeast Anticancer Drug Screen. Data for the mlh1 rad18 strain (AID 175); conditions: S. cerevisiae mlh1 rad18 strain growth inhibition; at 50.0 µM; stronger effect = higher value
# In short: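 Vehicle-treated cultures served as the reference for growth inhibition in a yeast strain carrying DNA damage repair alterations exposed to each compound.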
SMILES,growth inhibition [1],growth inhibition [2],growth inhibition [3],growth inhibition [4],growth inhibition [5],growth inhibition [6]
O=c1cc(O)c1=O,23.2% (inactive),18% (inactive),-6.05% (inactive),14.9% (inactive),16.8% (inactive),31.9% (inactive)
O=C(O)C(F)(F)C(F)(Cl)C(F)(F)C(F)(Cl)C(F)(F)C(F)(Cl)C(F)(F)Cl (configuration not stated) (tested in a mixture with another compound),8.45% (inactive) and 43.4% (inactive),28.8% (inactive) and 18.4% (inactive),37.4% (inactive) and 41.1% (inactive),9.7% (inactive) and 27.6% (inactive),-2.15% (inactive) and -2% (inactive),35.5% (inactive) and 30.5% (inactive)
CCCC1C(=O)NC(=O)NC1=O,6.3% (inactive),-6% (inactive),-0.75% (inactive),-10.9% (inactive),3.75% (inactive),-1.05% (inactive)
CN1C2CCCC1CC(=O)C2,-10.3% (inactive),-3.55% (inactive),-19.4% (inactive),-22.4% (inactive),-3.55% (inactive),-10.8% (inactive)
O=[N+]([O-])c1ccc(SCl)c([N+](=O)[O-])c1,31.9% (inactive),11.1% (inactive),18.8% (inactive),14.6% (inactive),31.9% (inactive),17.9% (inactive)
N/N=C(\N)c1nn[nH]n1,-9.55% (inactive),-12.4% (inactive),-12.7% (inactive),-6.05% (inactive),12.9% (inactive),-11.9% (inactive)
COP(=O)(OC)OC.COP(=O)(OC)OC.COP(=O)(OC)OC.COP(=O)(OC)OC.COP(=O)(OC)OC.COP(=O)(OC)OC.[Mn+2].[O-][Cl+3]([O-])([O-])O,43% (inactive),-35% (inactive),-17.1% (inactive),-14.9% (inactive),-18.2% (inactive),-9% (inactive)
CCOC(=O)C1C(=O)C(=O)N2CCc3c([nH]c4ccccc34)C12 (configuration not stated),17.5% (inactive),7.55% (inactive),34% (inactive),12.4% (inactive),-3% (inactive),15.6% (inactive)
CC(=O)[O-].[Ni].c1ccc(/C(=N\Nc2ccccn2)c2ccccn2)cc1,19.8% (inactive),3.15% (inactive),4.25% (inactive),-3.7% (inactive),-4.6% (inactive),18.6% (inactive)
O=[N+]([O-])c1ccc(Cl)c([N+](=O)[O-])c1,99.2% (active),98.5% (active),99.2% (active),96.3% (active),98.7% (active),99.2% (active)
[Cu+2].[O-]c1ccc2ccccc2c1N=Nc1ccccc1.[O-]c1ccc2ccccc2c1N=Nc1ccccc1,-70.1% (inactive),-13.1% (inactive),-13.1% (inactive),-15.9% (inactive),2.4% (inactive),-12.2% (inactive)
c1ccc(-c2sc3cccc[n+]3c2-c2ccccc2)cc1,-5.3% (inactive),0.6% (inactive),-14.5% (inactive),-10.4% (inactive),13.4% (inactive),-3.35% (inactive)
C=CCn1cc2c3c(cccc31)C1CC(C)CN(C)C1C2 (configuration not stated),34.5% (inactive),36% (inactive),25% (inactive),39.9% (inactive),33.6% (inactive),28.9% (inactive)
C=CCN(CC=C)C(Cc1ccccc1)c1ccccc1 (configuration not stated),2.95% (inactive),-7.75% (inactive),-5.85% (inactive),-5.6% (inactive),11.3% (inactive),-5.95% (inactive)
CC(C)CCC(=O)c1ccoc1,-2.45% (inactive),-9.95% (inactive),-1.55% (inactive),3.65% (inactive),5.45% (inactive),-28.6% (inactive)
CC(=O)OC1CCC2(C)C3CCC4(C)C(c5ccc(=O)oc5)CC5OC54C3CCC2(O)C1 (configuration not stated),40% (inactive),2.75% (inactive),19.6% (inactive),-1.8% (inactive),-2.2% (inactive),2.3% (inactive)
C1N2CN3CN1CN(C2)C3.[Cu+2],-15.4% (inactive),-9.85% (inactive),-14.7% (inactive),-8.5% (inactive),-15% (inactive),-6.9% (inactive)
CNC1(c2ccccc2)CC1,24.9% (inactive),-12.2% (inactive),0.95% (inactive),-60.9% (inactive),15.2% (inactive),-7.05% (inactive)
O=C(Nc1ccccc1Cl)OCC(Cl)(Cl)Cl,-15.3% (inactive),2% (inactive),16.1% (inactive),-19.9% (inactive),19.8% (inactive),-11.2% (inactive)
O=C(CCl)Oc1ccccc1Cl,-19.5% (inactive),-5.4% (inactive),-31.1% (inactive),-42.9% (inactive),-23.9% (inactive),-31.6% (inactive)
CCNC(Cc1ccccc1)C1CCCO1 (configuration not stated),3.15% (inactive),-0.35% (inactive),-15.6% (inactive),2% (inactive),-18.4% (inactive),-27.9% (inactive)

SMILES,growth inhibition [1],growth inhibition [2],growth inhibition [3],growth inhibition [4],growth inhibition [5],growth inhibition [6]
CNC(=O)C(CC(C)[N+](C)(C)C)(c1ccccc1)c1ccccc1 (configuration not stated),14.2% (inactive),8.4% (inactive),14.5% (inactive),17.9% (inactive),4.85% (inactive),11.4% (inactive)
CCOC(=O)CC(=O)C(F)(F)F.CCOC(=O)CC(=O)C(F)(F)F.[Ni],-21% (inactive),14.4% (inactive),-12.2% (inactive),24.4% (inactive),12.6% (inactive),-0.95% (inactive)
NC(N)=N/N=C/C(=N\N=C(N)N)C(O)C(O)C(O)C(O)CO (configuration not stated),-10.3% (inactive) and 44.2% (inactive),-20.9% (inactive) and -3.55% (inactive),-16.1% (inactive) and 31.9% (inactive),-22.6% (inactive) and 15.1% (inactive),-3.8% (inactive) and 7.3% (inactive),-22.4% (inactive) and 15.9% (inactive)
[F][Sn]([c]1ccc(Cl)cc1)([c]1ccc(Cl)cc1)[c]1ccc(Cl)cc1,98.2% (active),95.2% (active),98.5% (active),95.9% (active),96.2% (active),98.2% (active)
N#CC(C#N)=Cc1cccc(C#N)c1,-0.75% (inactive),21.4% (inactive),-2.85% (inactive),19.1% (inactive),-4.75% (inactive),3.45% (inactive)
ClCCOCOCCCl,-0.5% (inactive),-7.1% (inactive),-20.1% (inactive),-38% (inactive),-6.15% (inactive),-7.25% (inactive)
CC(C)CC(=O)[O-].CC(C)CC(=O)[O-].N.N.N.N.[Co+3].[O-][Cl+3]([O-])([O-])O.[O-][Cl+3]([O-])([O-])[O-],-23.6% (inactive),-6.2% (inactive),-42.2% (inactive),-20.9% (inactive),-16.2% (inactive),-14.8% (inactive)
CC(=N\O)/C(C)=N/O.CC(=N\O)/C(C)=N/O.[Ni],-5.1% (inactive),3.6% (inactive),-7.35% (inactive),0.95% (inactive),5.4% (inactive),-10.9% (inactive)
C1CN(P(N2CCOCC2)N2CCOCC2)CCO1,-17.6% (inactive),-70.3% (inactive),-9.25% (inactive),18.1% (inactive),-10.4% (inactive),-28.4% (inactive)
O=C(CCC(=O)Oc1ccc(S(=O)(=O)F)cc1)Oc1ccc(S(=O)(=O)F)cc1,49.1% (inactive),15.3% (inactive),44.3% (inactive),26.1% (inactive),7.65% (inactive),9.8% (inactive)
NC(=O)/C=C/C(=O)O,19% (inactive),9.75% (inactive),10.5% (inactive),-8.25% (inactive),11% (inactive),14% (inactive)
CC(=O)OC1CC(OC2C(O)CC(OC3C(O)CC(OC4CCC5(C)C(CCC6C5CC(O)C5(C)C(C7=CC(=O)OC7)CCC65O)C4)OC3C)OC2C)OC(C)C1OC1OC(CO)C(O)C(O)C1O (configuration not stated),6.05% (inactive),-15.4% (inactive),-25.1% (inactive),5% (inactive),5.7% (inactive),10.6% (inactive)
CCC[CH2][Sn]([CH3])([CH3])[CH2]CC[N+](C)(C)C,21.3% (inactive),5.55% (inactive),16.9% (inactive),45% (inactive),10.8% (inactive),13.5% (inactive)
CN(C)CCN(C)C.[C-]#[O+].[C-]#[O+].[C-]#[O+].[C-]#[O+].[W+2],-13% (inactive),-4.65% (inactive),-7.5% (inactive),-51.1% (inactive),2.1% (inactive),0.05% (inactive)
CCc1ccc(OP(=O)(Oc2cc(C)cc(C)c2)Oc2cc(C)cc(C)c2)cc1,-27.9% (inactive),-12.9% (inactive),-16.1% (inactive),3.45% (inactive),1.55% (inactive),-15.9% (inactive)
Cc1cc(C)[n+](CCc2ccccc2)c(C)c1,5.15% (inactive),2.55% (inactive),-3.25% (inactive),-6.3% (inactive),2.4% (inactive),4.25% (inactive)
O=C(Nc1ccccc1Cl)Oc1c(Cl)cc(S(=O)(=O)F)cc1Cl,20.4% (inactive),33.6% (inactive),34.1% (inactive),32.6% (inactive),-2.05% (inactive),44.2% (inactive)
CN1CCC2(CC1)c1ccccc1-c1ccccc12,-7.7% (inactive),-20.6% (inactive),-2.6% (inactive),-25% (inactive),-12.7% (inactive),-38.7% (inactive)
OC1C2CCCCN2C[C@@H](O)[C@H]1O (some centres not stated),16.3% (inactive),11.9% (inactive),22.1% (inactive),22.6% (inactive),12% (inactive),-34% (inactive)
C1CC[N-]CC1.CC(=N\O)/C(C)=N/O.CC(=N\O)/C(C)=N/O.N#C[CH-]CC#N.[Co+2],31.4% (inactive),19.2% (inactive),25.3% (inactive),-19.4% (inactive),28.5% (inactive),38.9% (inactive)
O=[N+]([O-])c1ccc(Cl)c(Cl)c1,20.9% (inactive),-4.6% (inactive),-8.5% (inactive),-37.5% (inactive),-5% (inactive),26.1% (inactive)
